We go through eleven molecules from PubChem BioAssay (EPA / NIEHS).

“And” between values parts separate entries of the source, which are not always exact repeats. Identical values can stand only once. The source made the active and inactive calls. How the source made its calls: active means hit-call score of the fitted dose curve at least 0.9, where 1 is the maximum; inactive means score below 0.9.

Read-out in the assay: CD40, CD40 (gene 958)
The assay is described as follows: BSK_IMphg_CD40: BioMAP Diversity Plus: IMphg Assay for CD40 Biomarker Activity (AID 2284288). The note with it: primary human endothelial cells with macrophages. The protocol: BSK_IMphg is a cell-based, multiplexed-readout assay that uses venular endothelial cells and macrophages, a human vascular primary cell, with measurements taken at 24 hours after chemical dosing in a microplate: 96-well plate.BSK_IMphg_CD40 is an assay component measured in the BSK_IMphg assay. It measures CD40 antibody related to regulation of gene expression using ELISA technology.Data from the assay component BSK_IMphg_CD40 was analyzed at the endpoint, BSK_IMphg_CD40, in the positive analysis fitting direction relative to DMSO as the negative control and baseline of activity. Using a type of binding reporter, gain or loss-of-signal activity can be used to understand protein changes. To generalize the intended target to other relatable targets, this assay endpoint is annotated to the 'cytokine' intended target family, where the subfamily is 'inflammatory factor'.
The levels of cell surface (or secreted, indicated by the prefix "s") biomarker endpoints were measured by ELISA. Overt cytotoxicity to cells in confluent adherent cultures (all systems other than the BT system) was assessed by measuring total protein levels using sulforhodamine B (SRB) staining in parallel cultures at the time of biomarker measurements, indicated as SRB endpoints. For proliferation assays for adherent cell types, individual cell types are cultured at sub-confluence and relative cell numbers quantified by SRB staining at time points optimized for each system (48 h: 3C and CASM3C systems; 72 h: BT and HDF3CGF systems; 96 h: SAg system). SRB was performed by staining cells with 0.1% SRB after fixation with 10% TCA and reading wells at 560 nm.Viability and proliferation of PBMC (T cells) was quantified by Alamar Blue reduction for the SAg and BT systems. For PBMC viability (referred to as PBMC Cytotoxicity within the assay endpoint names), cells were plated (75,000/well in a 96-well plate) and then chemical samples added for 1 h before addition of activators, SEB and TSST-1 (20 ng/mL final concentration each). Cells were incubated for 90 h. Then, Alamar Blue (20 uL/well) (Invitrogen, Cat DAL1100) was added for 6 h, and the plates were read with a fluorescence microplate reader at 546/580 nm (excitation/emission). For PBMC proliferation, cells were plated and activated as above but incubated for only 16 h prior to addition of Alamar Blue. Plates were read after 6 h.
As to `O=C(CC(=O)C(F)(F)C(F)(F)C(F)(F)F)c1cccs1`, the result was inactive. Still for that read-out and setting: the value for `O=C(O)CCC(F)(F)C(F)(F)C(F)(F)C(F)(F)C(F)(F)F` was “inactive”; that for `O=C(O)CCC(F)(F)C(F)(F)C(F)(F)C(F)(F)C(F)(F)C(F)(F)F` was “inactive”. On the same count and under the same terms, next, `O=P(O)(O)CCC(F)(F)C(F)(F)C(F)(F)C(F)(F)C(F)(F)C(F)(F)F`: “inactive”. On the same count and under the same terms, next, `CN(Cc1cnc2nc(N)nc(N)c2n1)c1ccc(C(=O)N[C@@H](CCC(=O)O)C(=O)O)cc1`: “inactive”. As to `OCC(F)(F)C(F)(F)C(F)(F)C(F)(F)C(F)(F)C(F)(F)C(F)(F)C(F)(F)C(F)(F)C(F)(F)C(F)(F)F`, the concentration at half-maximal activity (AC50) is 1.35 µM (active). Turning to `O=C(O)C(F)(F)OC(F)(F)C(F)(F)OC(F)(F)C(F)(F)OC(F)(F)C(F)(F)C(F)(F)C(F)(F)F`, the concentration at half-maximal activity (AC50) was 42.4 µM (active) and 40.9 µM (active). With `CN(CCO)S(=O)(=O)C(F)(F)C(F)(F)C(F)(F)C(F)(F)C(F)(F)C(F)(F)C(F)(F)C(F)(F)F`, the outcome was inactive. The same measure, in the same setting: the value for `O=P(O)(O)CCC(F)(F)C(F)(F)C(F)(F)C(F)(F)C(F)(F)C(F)(F)C(F)(F)C(F)(F)F` was “inactive”; that for `C=CC(=O)OCCC(F)(F)C(F)(F)C(F)(F)C(F)(F)C(F)(F)C(F)(F)C(F)(F)C(F)(F)F` was “inactive”.

As for `O=S(=O)(O)C(F)(F)C(F)(F)C(F)(F)C(F)(F)C(F)(F)C(F)(F)C(F)(F)C(F)(F)C(F)(F)C(F)(F)F`, the concentration at half-maximal activity (AC50) is 10.6 µM (active) and 6.06 µM (active).
